Spn PMK inh – S. pneumoniae PMK inhibitors, primary screen, biochemical, mevalonate pathway, pilot trial included. phosphomevalonate kinase (Streptococcus pneumoniae D39). purified PMK, PK/LDH-coupled NADH absorbance 340 nm. inhibition, % at 10 µM. 0.49% of 65,000 active. AID 539, 2006;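 active means top-ranked compounds by inhibition in the single 10 µM screen, taking a fixed number of the strongest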
Fluor 339 460 – intrinsic fluorescence of library compounds, ex339/em460 – biochemical, MLSMR library, data from DPM-DC assay, artefact control, profiling panel. compound autofluorescence, ex339/em460 nm, NADH buffer; active compounds read high; 1 = no-compound wells, NADH background. fluorescence fold increase at 10 µM. 5.5% of 65,000 active. AID 709, 2007;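 active means at 10 µM, mean starting fluorescence two-fold or more over control wells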;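 further: signal is the first read of a kinetic run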
Spn MK inh – S. pneumoniae MK inhibitors, primary screen, biochemical, PK/LDH-coupled NADH absorbance. 0.48% of 65,000 active. mevalonate kinase [Streptococcus pneumoniae D39]. purified MK, PK/LDH-coupled NADH absorbance 340 nm. inhibition, % at 10 µM. AID 555, 2006;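 active means ranked among the strongest by inhibition in the single 10 µM screen, a fixed top-ranked set picked for dose follow-up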
A340 absorber – compound light absorbance at 340 nm, profiling panel, artefact control, biochemical, MLSMR library, data from PS, PMK, MK assays; compound absorbance at 340 nm, fold over control; fold change at 10 µM; 65,000 tested, under 10 active; AID 708, 2007;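 active means at 10 µM dose, initial 340 nm absorbance at least 2 fold that of control wells; inactive means change under 2 fold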;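 further: initial absorbance extrapolated from kinetic A340 decline of NADH oxidation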
Spn DPM-DC inh – S. pneumoniae DPM-DC inhibitors, primary screen, biochemical, PK/LDH-coupled NADH fluorescence | 0.49% of 65,000 active | diphosphomevalonate decarboxylase (Streptococcus pneumoniae D39) | purified DPM-DC | calls only at 10 µM | AID 556, 2006;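 active means the 320 compounds with the highest percent inhibition in the single-dose primary screen, excluding strongly autofluorescent ones, cut at about 32% in these data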;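 further: kinetic rate of NADH fluorescence loss reporting ADP formed by the decarboxylase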
NADH coupling – inhibitors of PK/LDH coupling enzymes, profiling panel, artefact control, biochemical, MLSMR library; IC50, µM (top dose mostly 10 µM); coupled PK/LDH NADH assays, four targets; 0.02% of 65,000 active;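 active means single-dose screening hits from any of four coupled enzyme assays that gave an IC50 when retested across doses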;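 further: the DPM-DC format reads NADH fluorescence rather than 340 nm absorbance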
Hits are given with their value; . = inactive; / = no result given; + = active, no number; [ ] = dose if it differs, or a comment. Only some compounds are listed: those with a hit (about 6.5% of all), similar ones and a draw of the others.

SMILES | Spn PMK inh | Fluor 339 460 | Spn MK inh | A340 absorber | Spn DPM-DC inh | NADH coupling
N#Cc1sc2nc3c(c(-c4cccnc4)c2c1N)CCC3 | . | . | . | . | . | .
CS(=O)(=O)Nc1ccccc1C(=O)NCc1ccco1 | . | 3.9 | . | . | / | .
CC(C)N=c1cc2n(-c3ccc(Cl)cc3)c3ccccc3nc-2cc1Nc1ccc(Cl)cc1 | . | . | . | . | + | .
COc1ccc2oc(=O)c(C(=O)NCC3CCCO3)cc2c1 (stereo unspecified) | . | 5.1 | . | . | / | .
O=C(CSc1nc2cc(Cl)ccc2s1)N1CCN(C(=O)c2ccco2)CC1 | . | . | . | . | . | .
Cc1ccc(S(=O)(=O)c2c(N)n(/N=C/c3ccco3)c3nc4ccccc4nc23)cc1C | . | 3.2 | . | . | . | .
COCCCn1c(SCC(=O)NCc2ccco2)nc2sc3c(c2c1=O)CCC3 | . | . | 66.0 | . | . | .
CCOC(=O)c1c(NC(=O)c2cccs2)sc2c1CCN(C(=O)OCC)C2 | . | 2 | . | . | / | .
Cc1cccc(C)c1NC(=O)C(c1ccccc1)N1CCN(C(=O)c2ccco2)CC1 (stereo unspecified) | . | . | . | . | + | .
CCNC(=O)Cc1ccc(NS(=O)(=O)c2ccc(F)cc2)cc1 | . | . | . | . | . | .
Cc1cc(C)n(-c2nc3ccccc3[nH]c2=O)n1 | . | 2.8 | . | . | . | .
Cc1cc(N2CCCC2)ccc1/C=N/n1cnnc1 | . | . | . | . | . | .
Cc1cc(C)c2c(=O)n(CC(=O)NCCCN3CCOCC3)sc2n1 | . | . | . | . | . | .
COc1ccc(OCC(=O)N2CCN(c3nnc(-c4ccccc4)c4ccccc34)CC2)cc1 | 26.0 | . | . | . | . | .
Cc1c(-c2ccc(F)cc2)nc(N)c(C#N)c1-c1ccco1 | . | 2.43 | . | . | . | .
COc1ccc(CCNC(=O)c2cc3ccccn3n2)c(OC)c1OC | . | . | . | . | . | .
Cc1ccc(NS(=O)(=O)c2ccc(C)c(C(=O)N3CCN(C)CC3)c2)cc1 | . | . | . | . | . | .
Cc1ccc2nc3c(cc(C#N)c(=O)n3CC3CCCO3)c(=O)n2c1 (stereo unspecified) | . | 3.8 | . | . | / | .
O=C(Nn1c(=S)[nH]c2ccccc2c1=O)c1ccncc1 | . | . | . | . | . | .
C#CCSc1nc(-c2cccs2)ccc1C#N | . | . | . | . | . | .
CCc1nc(N)c(C#N)c(-c2ccccc2OC)c1C | . | 2.3 | . | . | . | .
CCOC(=O)c1cnn2c(C(F)F)cc(C3CC3)nc12 | . | . | . | . | . | .
CC1=CCP(=O)(c2ccccc2)C1 (stereo unspecified) | . | . | . | . | . | .
N#Cc1nc(-c2ccco2)oc1N1CCN(Cc2ccccc2)CC1 | . | . | . | . | . | .
CCN(CC)CCCNc1cc2n(c(=O)n1)CCc1cc(OC)c(OC)cc1-2 | . | 4 | . | . | / | .
SMILES | Spn PMK inh | Fluor 339 460 | Spn MK inh | A340 absorber | Spn DPM-DC inh | NADH coupling
Cc1ccc2cc3cc(C(=O)N4CCN(C(=O)c5ccco5)CC4)sc3nc2c1 | . | . | . | . | . | .
Cc1ccsc1CN1CCN(c2ccccn2)CC1 | . | . | 45 | . | . | .
COC(=O)c1nc2n(n1)C(c1cc(OC)ccc1OC)C(C(=O)OC1CCCCC1)=C(C)N2 (stereo unspecified) | . | . | . | . | . | .
Cc1n[nH]c(C)c1S(=O)(=O)N(CC(=O)NC1CCCC1)c1ccc(C(C)C)cc1 | . | . | . | . | . | .
CCOc1ccc(NC(=O)CSc2nnc(C)n2CCCOC)cc1 | . | . | . | . | . | .
CCOC(=O)COc1ccc2c(c1)C(=O)CC1(CCN(C(C)=O)CC1)O2 | . | 4.8 | . | . | / | .
COCCNC(=O)C(C#N)c1nc2ccccc2nc1N1CCCCCC1 (stereo unspecified) | . | 2.49 | . | . | + | .
COC(=O)c1cc(-c2ccccc2)sc1NC(=O)c1cc(C)on1 | . | 2.46 | . | . | / | .
CCC1CCCN1Cn1cnc2c([nH]c3ccc(OC)cc32)c1=O (stereo unspecified) | . | 3 | . | . | / | .
Cn1c(-c2nonc2NC(=O)c2ccc(C(C)(C)C)cc2)nc2ccccc21 | . | 2.6 | . | . | . | .
CCC1CCCCN1C(=O)CSc1nnc(-c2c[nH]c3ccccc23)o1 (stereo unspecified) | . | . | . | . | . | .
CCCCN(Cc1cc2cc(OC)ccc2[nH]c1=O)C(=O)c1ccccn1 | . | 2.5 | . | . | / | .
O=C(c1cc2ccccc2oc1=O)N(Cc1ccc2c(c1)OCO2)Cc1ccco1 | . | . | . | . | . | .
c1ccc(-n2nnnc2Sc2n[nH]c(-c3ccncc3)n2)cc1 | . | . | . | . | . | .
Cc1ccc2cc(CN(CCN3CCCC3)C(=O)Nc3ccccc3)c(=O)[nH]c2c1C | . | . | . | . | . | .
CCN(CC)C(=O)c1sc2nc(-c3ccncc3)[nH]c(=O)c2c1C | . | 5 | . | . | / | .
COc1cc(NC(=O)c2ccco2)c(OC)cc1NC(=O)c1cc(OC)c(OC)c(OC)c1 | . | . | . | . | . | .
N#Cc1nc(-c2ccccc2)oc1NCCN1CCCCC1 | . | 3.8 | . | . | / | .
Cc1cc(C)c2c(n1)nn1c(N3CCN(c4ccccn4)CC3)cc(C)nc21 | . | 3 | . | . | . | .
Cc1cc(-c2cccnc2)c(C#N)c(SCC#N)n1 | . | . | . | . | . | .
CCc1ccc(NC(=O)c2ccc3c(c2)C(=O)N(Cc2ccco2)C3=O)cc1 | . | . | . | . | . | .
Cc1oc2c(O)c(O)ccc2c(=O)c1-c1ccccc1 | 29 | . | . | . | . | .
COC(=O)c1[nH]c2ccccc2c1NC(=O)Oc1ccccc1 | . | 2.3 | . | . | . | .
CCOC(=O)C1CCN(Cc2ccc(C(=O)OC)cc2)CC1 | . | . | 60 | . | . | .
COCC(=O)Nc1ccc(-c2cn3cccnc3n2)cc1 | . | 5.2 | . | . | / | .
SMILES | Spn PMK inh | Fluor 339 460 | Spn MK inh | A340 absorber | Spn DPM-DC inh | NADH coupling
CN(C)c1oc(COc2ccc(F)cc2)nc1C#N | . | . | . | . | . | .
CCCC(=O)Nc1ccc(N2CCN(C(=O)CCC)CC2)cc1 | . | . | . | . | + | .
OCCCCNc1cccc2ccccc12 | . | 3.7 | . | . | / | .
COc1ccccc1S(=O)Cc1ccc(C(=O)NCCc2ccc(Cl)cc2)o1 (stereo unspecified) | . | . | . | . | . | .
Cc1cc(N)c(-n2cc3c(=O)n(C)c(=O)n(C)c3c2)cc1C | . | 2.7 | . | . | . | .
COc1ccccc1COCC(O)CNCC1(N2CCCCC2)CCCCC1 (stereo unspecified) | . | . | 41 | . | . | .

Screens (PubChem)
